Test results taken from PubChem BioAssay.
Measured potencies and affinities stand elsewhere. Records with an inconclusive call do not appear. Calls of active or inactive are those of the source.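 The calls were made as follows, unless noted: active = a fitted half-maximal concentration no higher than twice the top valid tested dose, with signal falling as cells die; inconclusive = flat curve between -70% and -30%, or poor fit; inactive = the rest, including signal rising instead of falling.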

Key:
[1] = fungal growth arrest, C. neoformans – Alamar Blue, cherry-picks, dose response (AID 686998;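 active = falling signal with fitted half-maximal potency no higher than twice the top valid tested dose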)
[2] = C. neoformans lysis by adenylate kinase leakage – AK release luminescence, cherry-picks, dose response (AID 687000;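 active = fitted dose curve reaches 40% lysis signal rise at or below the highest valid concentration tested for that sample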;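 also: luminescent detection of adenylate kinase leaking from lysed yeast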)
[3] = viability loss in HepG2 hepatoma cells – cell-based, cherry-picks, set 2, cytotoxicity control, dose response (AID 687002;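 active = a dose-response fit showing signal loss, with half-maximal concentration no higher than twice the top tested dose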)
[4] = viability loss in HeLa cells – cell-based, ATP luminescence, cherry-pick samples, cytotoxicity control, dose response (AID 687004)

Measured: outcome

COc1ccc(CN(C)C[C@@H]2OCCCC[C@H](C)Oc3ccc(N(C)C)cc3C(=O)N([C@H](C)CO)C[C@@H]2C)cc1
inactive: all assays above

COc1ccc(-n2cc(CNCCc3nc(C)cc(C)n3)c(-c3ccccc3Cl)n2)cc1
inactive: all assays above

Cc1cc(C)c(NC(=O)C2CCCN2CCO)c(C)c1 (stereo not given)
inactive: all assays above

Cc1cccc(N2CCN(C(=O)C3CCC(=O)N3C(C)C)CC2C)c1 (stereo not given)
inactive: all assays above

C[C@@H]1CN([C@H](C)CO)C(=O)CCCn2cc(nn2)CO[C@@H]1CN(C)C(=O)CCCN(C)C
inactive: all assays above

CCC(C)(C(=O)NC1CCCCC1)N(C(=O)C1CCC(=O)N1)c1ccc(C)cc1 (stereo not given)
inactive: all assays above

Cc1ccccc1-n1ncc2c(SCC(=O)NC3CCCC3)ncnc21
inactive: all assays above

Cc1ccc(S(=O)(=O)Nc2ccc3c(c2)C(=O)N([C@@H](C)CO)C[C@H](C)[C@H](CN(C)S(=O)(=O)c2ccc(Cl)cc2)OCCCC[C@@H](C)O3)cc1
inactive: all assays above

C[C@H]1CN([C@@H](C)CO)C(=O)Cc2cc(NC(=O)Nc3cccc4ccccc34)ccc2O[C@H]1CN(C)S(=O)(=O)c1cccs1
inactive: all assays above

COc1ccc(OC(C)C(=O)NC(C)c2ccccc2)cc1 (stereo not given)
inactive: all assays above

COCC(=O)NC[C@H]1N[C@H](CO)[C@@H]1c1ccc(C2=CCCC2)cc1
inactive: all assays above

CCC(=O)N1CCN(c2ccccc2NC(=S)NC(=O)c2cccc([N+](=O)[O-])c2)CC1
inactive: all assays above

O=C(C[C@@H]1CC[C@H]2[C@@H](COC[C@H](O)CN2Cc2ccccc2F)O1)NC1CCC1
inactive: all assays above

COc1ccc(C2CC(c3cccs3)=NN2C(=O)c2ccc(Br)o2)cc1 (stereo not given)
inactive: all assays above

COc1ccc(CN(C)C[C@@H]2Oc3ccc(NC(=O)Nc4ccc(F)cc4)cc3CC(=O)N([C@H](C)CO)C[C@H]2C)cc1
inactive: all assays above

COCC#Cc1cnc2c(c1)C(=O)N([C@H](C)CO)C[C@@H](C)[C@@H](CN(C)C(=O)Nc1ccc(OC)cc1)O2
inactive: all assays above

COCC(=O)Nc1ccc2c(c1)C(=O)N(C)C[C@@H](OC)[C@H](C)CN(Cc1ccccc1)[C@@H](C)CO2
inactive: all assays above

COc1cccc(C#Cc2cnc3c(c2)C(=O)N([C@H](C)CO)C[C@@H](C)[C@@H](CN(C)C(=O)C2CCOCC2)O3)c1
inactive: all assays above

C[C@@H]1CN([C@H](C)CO)C(=O)c2cc(C#CC(C)(C)O)cnc2O[C@@H]1CN(C)Cc1cncnc1
inactive: all assays above

C[C@H]1CN([C@@H](C)CO)C(=O)c2cc(Br)cnc2O[C@@H]1CN(C)Cc1ccccn1
inactive: all assays above

C[C@@H]1CN([C@H](C)CO)C(=O)c2cc(NC(=O)Nc3cccc4ccccc34)ccc2O[C@H]1CN(C)C(=O)Nc1ccc(C(F)(F)F)cc1
inactive: all assays above

C[C@H](CO)N1C[C@H](C)[C@H](CN(C)S(=O)(=O)c2ccc(F)cc2)Oc2ccc(NS(=O)(=O)c3ccc(Cl)cc3)cc2C1=O
inactive: all assays above

Cc1ccc(S(=O)(=O)Nc2ccc3c(c2)C(=O)N([C@@H](C)CO)C[C@H](C)[C@H](CN(C)C(=O)Nc2ccc(C(F)(F)F)cc2)O3)cc1
inactive: all assays above

C[C@@H](O)C#Cc1ccc([C@@H]2[C@H]3CN(CC4CC4)CCCCN3[C@H]2CO)cc1
inactive: all assays above

CC(C)(C)SCCNC(=O)CN(c1ccccc1)S(=O)(=O)c1ccc(F)cc1
inactive: all assays above

CN1[C@@H]2c3ccc(-c4cccnc4)c(=O)n3C[C@@H]2[C@@H](CO)[C@@H]1C(=O)N1CCc2ccccc2C1
inactive: all assays above

COCC(=O)NC[C@@H]1N[C@@H](CO)[C@H]1c1ccc(C2=CCCC2)cc1
inactive: all assays above

O=C(NC1CCCC1)N1CCCCN2[C@H](CO)[C@H](c3ccc(-c4cncnc4)cc3)[C@@H]2C1
inactive: all assays above

CC(C)C#Cc1ccc2c(c1)O[C@H](CN(C)C(=O)Cc1ccccn1)[C@H](C)CN([C@H](C)CO)S2(=O)=O
inactive: all assays above

C[C@H](CO)N1C[C@H](C)[C@H](CN(C)C(=O)Nc2ccc3c(c2)OCO3)Oc2ncc(-c3ccc(F)cc3)cc2C1=O
inactive: all assays above

CCC(=O)N1[C@@H]2Cn3c(cccc3=O)[C@H]1[C@@H](C(=O)NCc1ccccc1)[C@@H]2CO
inactive: all assays above

O=C(C[C@@H]1CC[C@H](NC(=O)Cc2ccccn2)[C@H](CO)O1)NCCc1ccccc1
inactive: all assays above

O=C(Nc1ccc(F)cc1)N1C[C@H]2[C@@H](c3ccccc31)[C@@H](CO)N2Cc1cocn1
inactive: all assays above

C[C@H]1CCCCO[C@H](CN(C)C(=O)c2ccncc2)[C@@H](C)CN([C@@H](C)CO)C(=O)c2cc(NC(=O)Cc3ccccc3)ccc2O1
inactive: all assays above

C[C@H](CO)N1C[C@H](C)[C@H](CN(C)C(=O)Nc2cccc3ccccc23)Oc2ccc(NC(=O)Nc3ccccc3)cc2C1=O
inactive: all assays above

Cc1noc(C)c1S(=O)(=O)N(C)C[C@@H]1Oc2c(NC(=O)c3cnccn3)cccc2C(=O)N([C@@H](C)CO)C[C@@H]1C
inactive: all assays above

C/C=C/c1cnc2c(c1)C(=O)N([C@@H](C)CO)C[C@@H](C)[C@@H](CN(C)C(=O)C1CCCCC1)O2
inactive: all assays above

C[C@@H]1CN([C@@H](C)CO)C(=O)CCCn2cc(nn2)CO[C@@H]1CN(C)C(=O)NC1CCCC1
inactive: all assays above

C[C@H](CO)N1C[C@H](C)[C@H](CN(C)Cc2cccc(C(F)(F)F)c2)OCc2cnnn2CCCC1=O
inactive: all assays above

C[C@@H]1CN([C@@H](C)CO)C(=O)c2cc(NS(=O)(=O)c3cn(C)cn3)ccc2O[C@@H]1CN(C)C(=O)Nc1cccc2ccccc12
inactive: all assays above

C[C@@H]1CN([C@@H](C)CO)C(=O)c2cc(-c3cncnc3)cnc2O[C@H]1CN(C)C(=O)Cc1ccccc1
inactive: all assays above

COc1ccc(-n2ncc3c(SCC(=O)N4CCN(c5ccccc5OC)CC4)ncnc32)cc1
inactive: all assays above

O=C(C[C@@H]1CC[C@H]2[C@@H](COC[C@@H](O)CN2Cc2ccc(Cl)cc2)O1)NCc1cccc(F)c1
inactive: all assays above

O=C(Cc1cccs1)N1CCN(c2ccccc2)CC1
inactive: all assays above

Cc1ccc(S(=O)(=O)Nc2ccc3c(c2)C(=O)N([C@@H](C)CO)C[C@@H](C)[C@@H](CN(C)S(=O)(=O)c2ccc(Cl)cc2)OCCCC[C@H](C)O3)cc1
inactive: all assays above

C[C@@H]1CN([C@H](C)CO)C(=O)c2c(c3ccccc3n2C)-c2ccccc2CO[C@H]1CN(C)S(=O)(=O)c1cccs1
inactive: all assays above

O=C(Nc1ccc(F)cc1)N1C[C@@H]2[C@H](c3ccccc31)[C@H](CO)N2Cc1cocn1
inactive: all assays above

C[C@H]1CN([C@@H](C)CO)C(=O)c2cc(-c3cncnc3)cnc2O[C@H]1CN(C)C(=O)c1ccccc1F
inactive: all assays above

C[C@H]1CN([C@@H](C)CO)S(=O)(=O)c2ccc(C#Cc3cccc(F)c3)cc2O[C@@H]1CN(C)C
inactive: all assays above

CCCNC(=O)N1[C@@H](CO)[C@@H](c2ccc(-c3ccccc3)cc2)[C@@H]1CNC(C)=O
inactive: all assays above

C/C=C/c1ccc([C@@H]2[C@@H](CO)N3CCCCN(C(=O)Nc4ccc(OC)cc4)C[C@H]23)cc1
inactive: all assays above

C[C@@H]1CCCCO[C@H](CN(C)C(=O)c2ccncc2)[C@H](C)CN([C@H](C)CO)C(=O)c2cc(NC(=O)CCC(F)(F)F)ccc2O1
inactive: all assays above

CC(C)(C)C(=O)N1CCCC1C(=O)Nc1ccccc1 (stereo not given)
inactive: all assays above

COc1ccc(S(=O)(=O)Nc2ccc3c(c2)C(=O)N([C@@H](C)CO)C[C@H](C)[C@@H](CN(C)C)OCCCC[C@H](C)O3)cc1
inactive: all assays above

Cc1noc(C)c1NC(=O)N(C)C[C@@H]1Oc2ccc(NC(=O)NC(C)C)cc2CC(=O)N([C@H](C)CO)C[C@H]1C
inactive: all assays above
